Bioassay records (PubChem BioAssay)
The sample as a whole holds a higher share of hits than the screen did.
HT1080-NT tox: kills 2HG-producing HT-1080-NT fibrosarcoma cells; HT-1080-NT fibrosarcoma viability, CellTiter-Glo ATP luminescence, 48 h; Potency, µM (highest dose often 46.1 µM), without a hit: at the top dose activity, negative = less viability, most hits filed as cytotoxic; actives 1.6% (n = 360,000); AID 686970;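 also: NT is the 2HG producing partner of a matched IDH1 knockdown line; potency is read from the fitted curve at half-maximal effect; 0% = DMSO-treated cells and -100% = media-only wells without cells; nearly all actives have a fitted effect of over 55% in size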
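Read-out is CellTiter-Glo luminescence after 10 minutes at room temperature, following 48 hours' compound treatment of HT-1080-NT cells (750 cells/well, RPMI, 5% FBS, 37 degrees C).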
HT1080 IDH1KD tx: kills HT-1080 cells with IDH1 knockdown | HT-1080 IDH1 knockdown viability, ATP luminescence, 48 h | Potency, µM (titrated, usually from 46.1 µM), inactives show at the top dose activity, negative = toxicity, most hits filed as cytotoxic | actives 2% (n = 360,000);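 also: potency is read from the fitted curve at half-maximal effect; 0% = DMSO wells and -100% = cell-free medium wells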
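HT-1080-IDH1KD cells (IDH1 knocked down), 750/well in RPMI with 5% FBS, treated with compound 48 h at 37 degrees C. Viability by CellTiter-Glo luminescence, normalised to DMSO and no-cell wells; concentration-response curves classed.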
ALOX12 inh: inhibitors of human 12S-lipoxygenase ALOX12; purified 12hLO, xylenol orange hydroperoxide absorbance; Potency, µM (series often up to 108 µM), for the others: top-dose activity change, negative = inhibition, hits mostly inhibitors; actives 1.1% (n = 580,000); also: potency is read from the fitted curve at half-maximal effect
Target sequence (P18054 whole entry, looked up): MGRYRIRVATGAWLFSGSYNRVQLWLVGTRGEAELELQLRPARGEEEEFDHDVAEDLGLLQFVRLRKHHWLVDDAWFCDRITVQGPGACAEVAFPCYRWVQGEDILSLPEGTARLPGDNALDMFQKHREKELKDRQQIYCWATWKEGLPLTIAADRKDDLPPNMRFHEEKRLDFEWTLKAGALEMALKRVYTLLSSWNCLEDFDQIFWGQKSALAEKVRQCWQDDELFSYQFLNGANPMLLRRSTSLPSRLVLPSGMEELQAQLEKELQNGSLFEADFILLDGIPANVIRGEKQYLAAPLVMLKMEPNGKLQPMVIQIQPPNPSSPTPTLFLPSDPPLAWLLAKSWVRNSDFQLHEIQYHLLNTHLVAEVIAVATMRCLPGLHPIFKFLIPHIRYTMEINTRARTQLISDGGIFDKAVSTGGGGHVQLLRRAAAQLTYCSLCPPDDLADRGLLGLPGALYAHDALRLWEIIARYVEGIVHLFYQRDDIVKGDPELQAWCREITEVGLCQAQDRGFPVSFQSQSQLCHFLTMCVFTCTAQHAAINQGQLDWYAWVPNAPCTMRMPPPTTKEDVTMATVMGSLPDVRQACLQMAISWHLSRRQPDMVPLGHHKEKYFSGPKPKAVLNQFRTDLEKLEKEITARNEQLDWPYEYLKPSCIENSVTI
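Purified human 12hLO (150 nM final) in 25 mM Hepes, 0.01% Triton X-100, pH 7.0 was preincubated 15 min at room temperature with compound. Then 40 uM arachidonic acid was added, 30 min. Hydroperoxide was read by Fe-XO absorbance ratio 573/405 nm.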
TDP1 cell CPT: growth inhibition of DT40 Tdp1-/-;hTDP1 cells with camptothecin (screen for TDP1 inhibitors). Potency, µM (top dose mostly 46.2 µM), for inactives: top-dose activity change, negative = growth inhibition, hits mostly inhibitors. actives 12% (n = 420,000). chicken DT40 Tdp1-/-;hTDP1 cells + 20 nM CPT, ATP luminescence, 48 h; also: potency is read from the fitted curve at half-maximal effect; nearly all actives have a fitted effect of over 55% in size
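Chicken DT40 Tdp1-/- cells complemented with human TDP1, 400 cells/well, exposed to compounds plus 20 nM camptothecin for at least 48 h at 37 C; viability read as ATP content by CellTiter-Glo luminescence.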
DT40 TDP1 no CPT: qHTS for Inhibitors of human tyrosyl-DNA phosphodiesterase 1 (TDP1): qHTS in cells in absence of CPT; DT40 Tdp1-/- hTDP1 cells, no CPT, ATP luminescence, 48 h; actives 15% (n = 420,000); Potency, µM (top dose mostly 46.2 µM), for the others: at the highest dose activity change, negative = growth inhibition, hits mostly inhibitors; also: potency is read from the fitted curve at half-maximal effect; nearly all actives have a fitted effect of over 55% in size
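No-CPT arm: Tdp1-/-;hTDP1 DT40 cells (400/well) plus compounds, incubated ≥48 hr at 37 °C. Readout CellTiter-Glo luminescence.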
IL-1B inflam inh: blocks inflammasome-driven IL-1 beta release | actives 4.7% (n = 360,000) | activity change, % at 57.5 µM | AID 743279 | THP-1 LPS/ATP IL-1B secretion, AlphaLISA, 16 h; active compounds read low; in the data active = activity change below about -50%; inconclusive = mostly about -30% to -49%
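Secreted IL-1B measured by AlphaLISA bead assay after 16 h compound exposure of THP-1 cells; compounds (final up to 57.5 uM) added 1 h before LPS (250 ng/mL) and ATP (1.25 mM) stimulation; lower signal means less secretion.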
Starred values were filed as active, the others as inactive; u = inconclusive; x = not tested or not shown; [ ] = another dose, or the depositor's remark. Unless noted, calls follow the shape of the dose curve; as a rule, active = well fitted curve in the direction sought with a large enough effect; inconclusive = small, poorly fitted or top-dose-only effect, or another doubt; inactive = no such curve, though single readings can be large; an effect the other way counts as inactive or inconclusive. Unless noted, % is scaled to controls: 0 for no effect and ±100 for the full control effect.

SMILES	HT1080-NT tox	HT1080 IDH1KD tx	ALOX12 inh	TDP1 cell CPT	DT40 TDP1 no CPT	IL-1B inflam inh
Cc1ccc(NC(=O)c2cc(C)n(-c3ccccc3)c2C)cc1	u	u	-21%	u	u	-83*
CCOC(=O)CSC1=C(C#N)C(c2ccccc2OCC)C(C#N)C(=O)N1 (centres undefined)	u	-9%	u	15µM*	18µM*	4
Cc1cccc(C)c1OCc1nnc(NC(=O)CSc2ccc(Cl)cc2)s1	17%	0%	-13%	u	u	13
CCCCSc1nc2c(c(=O)[nH]c(=O)n2C)n1CCOC	x	x	6%	x	x	x
CC(=O)Nc1cc(-c2ccc(F)cc2)cn2c(-c3ccc(F)c(Cl)c3)cnc12	u	u	u	u	23µM*	-13
O=C(NCCCN(C(=O)c1cccnc1)C1CCCCC1)c1nc2ccccc2c(=O)[nH]1	x	x	4%	x	x	x
CC(C)Nc1nc(Nc2ccc(C#N)cc2)c2sccc2n1	-1%	-26%	-18%	15µM*	26µM*	-1
Cc1ccc(CNC(=O)Cc2c[nH]c3ccccc23)cc1	x	x	-4%	x	x	x
CCC(C)c1ccc(NC(=S)NCc2cccs2)cc1 (centres undefined)	u	u	u	u	u	0
CCCS(=O)(=O)c1c(S(=O)(=O)CCC)c2ccc(C(C)=O)cn2c1C(=O)OC	-12%	-5%	-27%	u	-7%	-136*
Cc1ccc(N2CCC(N)C2=O)cc1C (centres undefined)	x	x	32%	x	x	x
C[C@@H]1CN(Cc2ccc3c(c2)CN(C(=O)CN2CCOc4ccccc4C2)CCO3)C[C@H](C)O1	x	x	15%	-4%[9.04 µM]	-23%	x
CC(C)Nc1nc(Nc2ccc(F)cc2)c2sccc2n1	-24%	-18%	u	26µM*	u	-5
Cn1c(=O)c2c(-c3ccccc3)n(C3CCCCC3)cc2n(C)c1=O	6%	17%	u	18µM*	9.2µM*	-13
CCOC(=O)c1cc2c(=O)n3ccccc3nc2n(CC(C)C)c1=NC(=O)C(C)Oc1ccccc1 (centres undefined)	x	x	-24%	u	u	x
CC(NC(=O)C1CCCC1)c1ccc(Cl)s1 (centres undefined)	x	x	-2%	x	x	x
C=Cc1ccc(COc2ccc3c(=O)c(-c4ccccc4OC)coc3c2)cc1	x	x	33%	x	x	x
O=C(Oc1ccc(NC2=C(Cl)C(=O)c3ccccc3C2=O)cc1)c1ccc([N+](=O)[O-])cc1	-14%	-8%	x	8.2µM*	7.3µM*	3
O=C1CCCCC(C(=O)O)N1 (centres undefined)	x	x	5%	x	x	x
CCOC(=O)c1cc2c(=O)n3ccccc3nc2n(Cc2ccco2)c1=NC(=O)c1ccccc1OC	-5%	-8%	u	16µM*	13µM*	u
N#CCSc1nnc(Cc2cccc3ccccc23)n1C1CCCCC1	-10%	-13%	-1%	-25%	-20%	-65*
Fc1ccc(NC(=S)Nc2ccc3nccnc3c2)cc1	5%	7%	u	16µM*	18µM*	-2
Cc1cccc(-c2nnc3sc(-c4ccccc4C)nn23)c1	u	u	12%	u	15µM*	-4
C/C(=N/NC(=O)c1cc2ccccc2cc1O)C1C(=O)c2ccccc2C1=O	-22%	u	u	-26%	-6%	-18
CS(=O)(=O)N1CCCCC1c1cc(C(=O)Nc2cccc(C#N)c2)no1 (centres undefined)	19%	6%	5%	-17%	-16%	-18
SMILES	HT1080-NT tox	HT1080 IDH1KD tx	ALOX12 inh	TDP1 cell CPT	DT40 TDP1 no CPT	IL-1B inflam inh
O=C(Nc1ccc(Cl)cc1)N1CCC(c2nc(-c3ccc(F)cc3)no2)CC1	u	u	-6%	10µM*	11µM*	u
Cc1ccccc1C(=O)NC(C)c1ccc2c(c1)OCO2 (centres undefined)	x	x	-42%	x	x	x
O=C(O)COc1ccccc1/C=N/NC(=O)CSc1nnc(SCc2cccc3ccccc23)s1	0%	10%	-18%	-7%	u	5
O=c1ccsc2ccccc12	-13%	-8%	-6%	7%	2%	1
CCOC(=O)N1CCN(C(=O)CN2C(=O)NC(c3ccccc3)(c3ccccc3)C2=O)CC1	-16%	-16%	-7%	9%	-21%	24
c1ccc(-c2nnc3sc(-c4csc5c4CCCC5)nn23)cc1	-5%	-5%	u	21µM*	u	-17
Cc1ccc(OCc2nc(C3CCN(C(=O)c4ccco4)CC3)no2)cc1	x	x	25%	x	x	x
COc1ccc(C(=O)C2CCCN(Cc3cn(C)nc3-c3ccccc3)C2)cc1F (centres undefined)	-12%	-12%	-9%	u	26µM*	-15
O=c1cc(CSc2ccccc2NS(=O)(=O)c2ccc(F)cc2)nc2ccc(Cl)cn12	x	x	-27%	x	x	x
CCOc1ccc(C(=O)Nc2cccc(-c3cc4ccccc4oc3=O)c2)cc1[N+](=O)[O-]	3%	-6%	-3%	23µM*	23µM*	1
CC1=CC(C)(C)NC(=S)N1c1cccc2ccccc12	6%	1%	-15%	u	26µM*	0
CC(=O)Nc1ccc(C=NNc2nnc(NN=Cc3ccc(NC(C)=O)cc3)c3ccccc23)cc1	-3%	-2%	-6%	2.9µM*	4.1µM*	0
O=C(NCc1cccc(Cl)c1)c1ccc2c(Cl)c3c(nc2c1)CCCC3	x	x	-19%	u	15µM*	x
COc1ccc(-c2nccn2CC(CO)Cc2ccsc2)cc1O (centres undefined)	x	x	-5%	x	x	x
CCOP(=O)(OCC)c1nc(-c2cccc3ccccc23)oc1NC	x	x	-19%	x	x	x
O=[N+]([O-])c1ccc(NN=CC2CCCCCC2)c([N+](=O)[O-])c1	15%	17%	u	15µM*	13µM*	20
